Compound activity deposited in PubChem by The Scripps Research Institute Molecular Screening Center.
The list is not random: actives were taken first. Their share in the collection is about 3.5%.
FBW7 act = FBW7 E3 ligase activators, primary screen, biochemical, AlphaScreen, human; AlphaScreen FBW7–phospho-cyclin E peptide binding, activator screen; F-box/WD repeat-containing protein 7 (Homo sapiens), Q969H0; normalized activity (activation), % at 26.1 µM; AID 1259310, 2017; actives 0.13% (n = 650,000); in the data active means normalized activity above about 1.9%;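 further: purified mutant Fbw7 with reduced substrate affinity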
TEAD-YAP inh = TEAD-YAP interaction inhibition, primary screen, TEAD-YAP interaction inhibitor project, luminescence, HEK-TIYL cells; actives 1.4% (n = 640,000); TEAD-Gal4/YAP UAS-luciferase luminescence; inhibition, % at 9.12 µM; AID 1259422, 2018; in the data active means inhibition above about 32%
MITF inh = MITF inhibitors, primary screen, biochemical, AlphaScreen, human; AlphaScreen MITF homodimerization, bead proximity signal; inhibition, % at 2.6 µM; actives 0.91% (n = 650,000); in the data active means inhibition above about 50%
GPR151 ag = activators of human GPR151, primary screen, cell-based, PathHunter beta-arrestin, luminescence | PathHunter beta-arrestin GPR151 cells | activation, % at 11.2 µM | G-protein coupled receptor 151 (Homo sapiens), Q8TDV0 | actives 1% (n = 650,000) | AID 1508602, 2020; in the data active means activation above about 4.9%
Target sequence (Q8TDV0 whole entry, looked up): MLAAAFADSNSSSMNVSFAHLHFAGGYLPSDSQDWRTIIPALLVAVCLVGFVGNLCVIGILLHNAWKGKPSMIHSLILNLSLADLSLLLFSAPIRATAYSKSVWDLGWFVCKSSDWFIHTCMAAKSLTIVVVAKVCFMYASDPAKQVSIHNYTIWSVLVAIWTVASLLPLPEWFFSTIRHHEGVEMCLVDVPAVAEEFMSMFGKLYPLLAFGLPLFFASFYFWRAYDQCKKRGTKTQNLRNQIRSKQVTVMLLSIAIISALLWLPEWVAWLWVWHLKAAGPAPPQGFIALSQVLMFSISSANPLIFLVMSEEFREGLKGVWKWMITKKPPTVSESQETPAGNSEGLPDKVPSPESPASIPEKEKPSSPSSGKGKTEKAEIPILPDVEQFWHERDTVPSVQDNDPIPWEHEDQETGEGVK
Large screens that a line does not name were inactive.

Cc1ccn2cc(-c3ccc4ccccc4c3)nc2c1	TEAD-YAP inh 63.1
O=C(Nc1cccc(C(=O)NC2CC2)c1)C(=O)Nc1ccc2c(c1)OCCO2	TEAD-YAP inh 66
COc1ccc(/C=C/C(=O)Nc2ccc(S(=O)(=O)N(C)Cc3ccccc3)cc2)cc1	TEAD-YAP inh 43
Cc1cccc(Nc2ccc(N3CCN(C(=O)/C=C/c4ccccc4)CC3)nn2)n1	none
CCN(CC)CCCNc1nc2ccccc2c2nc(-c3cccnc3)nn12	TEAD-YAP inh 48.7
COc1ccc(CCNC(=O)c2cccc(-c3ccccc3)n2)cc1	none
CCNc1nc(C#N)nc(N2CCCCC2)n1	TEAD-YAP inh 41
O=C1c2ccccc2CN1c1ccccc1	none
O=C1C(=O)N(CCO)C(c2ccc(F)cc2)/C1=C(/O)c1ccc([N+](=O)[O-])cc1 (stereo unspecified)	none
COc1ccc(NC(=O)c2cc3cccc(OC)c3oc2=O)cc1	none
O=C(Nc1nc2cc3c(cc2s1)OCO3)C1=COCCO1	TEAD-YAP inh 52
C[C@H](Nc1nc(-c2cccc3ncccc23)cnc1N)c1ccccc1	TEAD-YAP inh 60
COc1ccc(/C=N/NC(=O)CNc2ccc3ccccc3c2)cc1Cl	none
O=CNC(c1ccc(Cl)cc1)c1ccc(Cl)cc1	none
CCOC(=O)c1ccc(N/C=C(/C#N)c2nc(-c3cccc(OC)c3)cs2)cc1	none
COc1ccc2c(c1)CCC2C(=O)Nc1cc(Nc2ccccc2C(N)=O)ccn1 (stereo unspecified)	none
CCS(=O)(=O)N1CCC(c2ccc3c(c2)OCO3)CC1	none
CCN(CC)CCN(C)Cc1ccccc1Cl	none
CS(=O)(=O)N(CC(=O)N/N=C/c1cc(Cl)cc(Cl)c1O)c1ccccc1	TEAD-YAP inh 58
CCN1/C(=C/c2ccc3cc(OC)ccc3[n+]2CC)Sc2ccc(OC)cc21	TEAD-YAP inh 87
O=C(CSc1nnc(-c2ccncc2)o1)c1cccc([N+](=O)[O-])c1	none
c1cnc2ccc(Nc3nc(Nc4ccc5c(c4)OCO5)c4ncn(-c5ccsc5)c4n3)cc2c1	FBW7 act 8.5, TEAD-YAP inh 45
NC(=O)c1c(NC(=O)c2ccccc2Cl)sc2c1CCCC2	none
CC(C)n1c(SCc2ccccc2Cl)nc2c1c(=O)[nH]c(=O)n2C	TEAD-YAP inh 43
Cc1cc(-n2c(C)cc(/C=N/n3cnnc3)c2C)ccc1I	none
Oc1ccc(CCNc2nc(Nc3ccc4ncccc4c3)nc3nc[nH]c23)cc1	TEAD-YAP inh 45.4
O=C1NC(=S)S/C1=C\c1ccc(SCc2ccco2)o1	MITF inh 58
CCOc1ccccc1OCC(=O)N/N=C1\CCCC(=O)C1	TEAD-YAP inh 48
COc1cc(C=O)ccc1OCC(=O)c1ccccc1	TEAD-YAP inh 60
N#Cc1ccccc1NC(=O)c1ccc(-c2ccccc2[N+](=O)[O-])o1	none
Cc1cc(N2CCCCC2)nc2ccc(NC(=O)CCC(=O)NCCCOC(C)C)cc12	none
COc1ccc(NC(=O)c2ccccn2)cc1	TEAD-YAP inh 51
CC1(C)O[C@]2(CCC3C4CC[C@H]5CCCC[C@]5(C)C4CC[C@@]32C)CN1C(=O)CSC1=NCCN1 (stereo partly specified)	TEAD-YAP inh 33
CON1C(=O)C(C)(C)N(OC)C(=O)C1(C)C	none
FC(F)(F)c1ccc(Cn2cnc3c(NC4CC4)nc(-c4csc5ccccc45)nc32)cc1	none
COc1ccc(C2CC(=O)c3c([nH]c(C(=O)OCCOC(C)C)c3C)C2)cc1OC (stereo unspecified)	TEAD-YAP inh 32.0
COc1ccc(C(=O)Nn2c(SCC(=O)c3ccccc3)nc3ccccc3c2=O)cc1	TEAD-YAP inh 70
COc1cccc(C2=Nn3c(nnc3-c3cccc(C)c3)SC2)c1	TEAD-YAP inh 48
Cc1ccc2c(CSc3nnc(C)c(=O)n3N)cc(=O)oc2c1	none
COc1cc(N)c(Cl)cc1C(=O)OCC(=O)NC(C)C1CC2CCC1C2 (stereo unspecified)	none
C=C1c2cccc(O)c2C(O)=C2C(=O)C3(O)C(O)=C(C(N)=O)C(=O)C(N(C)C)C3C(O)C12 (stereo unspecified)	MITF inh 111.4
CC1=C(C(=O)OCc2ccccc2)C(c2ccc(N(C)C)cc2)C2=C(CCCC2=O)N1 (stereo unspecified)	none
CCCCN(CCCC)S(=O)(=O)c1ccc(C(=O)Nc2sc3c(c2C(=O)OCC)CCN(C(C)C)C3)cc1	none
O=C(NCc1ccc(C(F)(F)F)nc1)c1ccc2cncc(-c3ccccc3)c2n1	TEAD-YAP inh 49
CC1CCN(Cc2nnnn2CC(=O)N(C)C(C)c2ccon2)CC1 (stereo unspecified)	none
COc1ccc(NC(=O)c2cnc(N3CCN(c4ccccn4)CC3)c3ccccc23)cc1OC	TEAD-YAP inh 84.2
c1ccc(OCCNc2nc(Nc3ccncn3)nc3nc[nH]c23)cc1	FBW7 act 33
Cc1ccc2nc(-c3ccc(O)cc3)sc2c1	TEAD-YAP inh 98.0
O=C(CCN1C(=O)/C(=C/C=C/c2ccccc2)SC1=S)Nc1ccccn1	none
O=C(CN1CCCc2ccccc21)N/N=C/c1ccc(Cl)cc1	TEAD-YAP inh 36
Cc1ccsc1/C=N/Nc1ccc(C(=O)O)cc1	TEAD-YAP inh 49
NC(=O)c1ccc(-c2nc(NCc3cccnc3)c3ncn(Cc4ccc(C(F)(F)F)cc4)c3n2)cc1	TEAD-YAP inh 46
Nc1ccc(-c2nc3ncc(Cl)cc3[nH]2)cc1	TEAD-YAP inh 35.4
CCCCc1nc(SCC(=O)Nc2nnc(SCc3ccccc3)s2)n[nH]1	none
O=C(CC1NCCNC1=O)Nc1ccccc1 (stereo unspecified)	none
COc1cc(/C=N\NC(=O)c2ccoc2C)cc(Br)c1O	none
CCN(CC)c1ncnc(N)c1[N+](=O)[O-]	TEAD-YAP inh 63.1
C=CCSc1nnc2c(n1)OC(c1ccc(OCC(=O)O)cc1)Nc1ccccc1-2 (stereo unspecified)	none
CCCCNC(=O)c1c(Cl)nc(Cl)c([N+](=O)[O-])c1Cl	TEAD-YAP inh 45.0
COc1cc(Nc2ncc(C)c(NCc3cccc(C(F)(F)F)c3)n2)cc(OC)c1OC	TEAD-YAP inh 54
Cc1ccc(-c2nc3ccccc3c(=O)[nH]2)cc1	none
O=C(CCCOc1ccc(Cl)cc1Cl)NNC(=S)NCC1CCCO1 (stereo unspecified)	none
C=CC(=O)Oc1ccc(N2Cc3ccccc3C2=O)cc1	none
COc1ccc(CCNc2nc(-c3c(C)nn(C)c3C)nc3c2ncn3-c2ccsc2)cc1	none
CC(C)CC(=O)Nc1ccc(-c2cn3ccccc3n2)cc1	TEAD-YAP inh 40.6
Cc1cncc2cccc(NC3CCCN(C(=O)[C@H](C)O)C3)c12 (stereo partly specified)	TEAD-YAP inh 62
Oc1c(C(c2ccccn2)N2CCCCC2)ccc2cccnc12 (stereo unspecified)	TEAD-YAP inh 38.8, MITF inh 98.6
